Screening results from PubChem BioAssay.
Epigenetic mod = qHTS Assay for Epigenetic Modulators; Potency, µM (series often up to 46.1 µM); AID 597, 2007; actives 0.09% (n = 68,000); mouse C127i GFP locus derepression, cytometry, 30 h
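Murine C127i mammary cells carrying a silenced, stably integrated CMV-driven GFP reporter were treated with compound for 30 hours at 37 C. After PBS washes, GFP-positive cells were counted by laser-scanning microplate cytometry.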
TSHR ag = qHTS Assay for Agonists of the Thyroid Stimulating Hormone Receptor; Thyrotropin receptor (Homo sapiens), P16473; HEK293-CNG-TSHR cells (CNG channel as cAMP sensor), membrane potential dye, cAMP; Potency, µM (doses to about 57.1 µM), most hits filed as activators; actives 0.48% (n = 73,000); active = well fitted activation curve with a large enough effect in the main read-out, with a control signal flat, not every such curve was filed as active; inconclusive = small, poorly fitted or top-dose-only effect, or a change in a side signal; inactive = no such curve, though single readings can be large or run the other way; reference of the percent scale not stated here;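 also: the control signal comes from parental cells without the receptor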
Target sequence (P16473 whole entry, looked up): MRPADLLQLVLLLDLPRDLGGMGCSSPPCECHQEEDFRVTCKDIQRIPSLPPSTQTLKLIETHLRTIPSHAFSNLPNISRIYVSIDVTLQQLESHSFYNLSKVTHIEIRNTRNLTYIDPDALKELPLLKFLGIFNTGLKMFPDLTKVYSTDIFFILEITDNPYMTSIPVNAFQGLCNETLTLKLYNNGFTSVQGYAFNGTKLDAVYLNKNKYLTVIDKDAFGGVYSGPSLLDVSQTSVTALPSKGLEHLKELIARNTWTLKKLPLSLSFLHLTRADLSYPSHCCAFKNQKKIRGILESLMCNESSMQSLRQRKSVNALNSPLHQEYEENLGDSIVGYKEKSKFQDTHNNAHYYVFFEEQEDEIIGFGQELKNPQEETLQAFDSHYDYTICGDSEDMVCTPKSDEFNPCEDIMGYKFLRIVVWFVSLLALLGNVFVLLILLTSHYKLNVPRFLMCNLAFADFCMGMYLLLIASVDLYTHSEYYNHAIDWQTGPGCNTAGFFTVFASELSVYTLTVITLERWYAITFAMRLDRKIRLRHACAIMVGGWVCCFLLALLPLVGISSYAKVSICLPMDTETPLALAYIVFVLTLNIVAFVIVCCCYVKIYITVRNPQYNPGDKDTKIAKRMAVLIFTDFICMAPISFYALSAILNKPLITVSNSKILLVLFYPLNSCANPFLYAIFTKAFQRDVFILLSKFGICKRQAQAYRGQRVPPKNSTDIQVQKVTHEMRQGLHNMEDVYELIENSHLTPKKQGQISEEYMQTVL
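HEK 293 cells stably expressing TSHR and a modified CNG channel, with CNG-only parental cells as counterscreen, were preloaded 60 min at room temperature with membrane potential dye containing 100 uM RO 20-1724. Compound exposure was 30 min, and depolarization was read as fluorescence at 590 nm.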
ERK AVP inh = qHTS Assay for Inhibitors of the ERK Signaling Pathway using a Homogeneous Screening Assay | HEK293-V1b, vasopressin-stimulated pERK AlphaScreen | Potency, µM (top dose mostly 57.5 µM), usual class: inhibitors | AID 995, 2007 | actives 0.99% (n = 72,000); also: nearly all actives have a fitted effect of over 55% in size
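Overnight-seeded V1b-HEK293 cells in 1% FBS got compound, then vasopressin (25 nM final, 5 min, 37C), then lysis buffer. AlphaScreen detection of phospho-ERK; activity normalized to basal and full-stimulation controls.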
HEK293 cAMP ctrl = qHTS Assay for Agonists of the Thyroid Stimulating Hormone Receptor: Activators of Intracellular cAMP Concentrations in Parental HEK 293. parental HEK293 CNG cAMP sensor, membrane potential fluorescence. Potency, µM (series often up to 57.1 µM), most hits filed as activators. actives 2.5% (n = 73,000). AID 938, 2007; also: nearly all actives have a fitted effect of over 55% in size
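Parental HEK 293 cells stably expressing a cAMP-gated CNG channel were loaded with membrane potential dye containing 100 uM RO 20-1724 for 60 min. Compound added for 30 min; depolarization read as fluorescence intensity at 590 nm.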
Ub-GFP proteasome = Ubiquitin-GFP Assay. Potency, µM (highest dose often 45.9 µM), usual class: activators. 67,000 tested, under 10 active. Ubiquitin-GFP reporter cells, proteasome inhibition, GFP fluorescence; response scale: untreated = 0%, 10 µM MG-132 = 100%; active = well fitted activation curve with a large enough effect, not every such curve was filed as active; inconclusive = small, poorly fitted or top-dose-only effect, or another doubt; inactive = no such curve, though single readings can be large or run the other way
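U2OS cells expressing ubiquitin(G76V)-GFP, seeded overnight in 0.5% FBS medium, then treated 4 hr at 37 C across 46 uM to 2.9 nM. GFP-positive cells counted by laser cytometry (488 ex/515 em); %activity scaled between basal and 10 uM MG-132.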
HBB splicing = qHTS Assay for Modulators of Hemoglobin Beta Chain Splicing; HBB splicing reporter cell assay, activation; EGFP reporter with mutant IVS2-654 intron; response scale: normalised to 500 nM splice-correcting PNA; Potency, µM (series often up to 46.1 µM), actives largely listed as activators; actives 0.06% (n = 65,000)
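HeLa cells stably expressing EGFP interrupted by mutant beta-globin intron 2 (IVS2-654), 500/well in 2% FCS. Treated with compound for 2 days at 37C. Splicing correction scored as total well GFP intensity (488 nm excitation, 500-520 nm emission); 500 nM antisense PNA served as control.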
Each line names hits and unclear results; the compound was inactive in the other large screens. Hits are enriched below; roughly 3.8% of the tested compounds scored in any of these assays. Unless noted, calls follow the shape of the dose curve; as a rule, active = well fitted curve in the direction sought with a large enough effect; inconclusive = small, poorly fitted or top-dose-only effect, or another doubt; inactive = no such curve, though single readings can be large; an effect the other way counts as inactive or inconclusive.

O=C(CSc1nc2ccccc2c(=O)n1Cc1ccco1)c1ccc(F)cc1	TSHR ag inconclusive, HEK293 cAMP ctrl 25µM
C=CCC1C=CC(Oc2ccc(OC)cc2)C(COC(=O)c2ccc(Br)cc2)O1 (stereo not given)	none (no result: Epigenetic mod, Ub-GFP proteasome)
CCCC(=O)Nc1nc2ccc(NC(=O)c3ccc(Br)o3)cc2s1	ERK AVP inh 20µM
COc1ccc(CCN(C)CCCOc2ccc(S(=O)(=O)c3[nH]c4ccccc4c3C(C)C)cc2)cc1OC	TSHR ag inconclusive (no result: HBB splicing)
Cc1cc(N2CCN(S(=O)(=O)c3ccccc3)CC2)c2ccccc2n1	ERK AVP inh 32µM
COCCn1c(=O)c(-c2ccc(Cl)cc2)nc2cnc(Oc3cccc(Cl)c3)nc21	none
CC1CCCC(C)N1C(=O)Cn1c(SCC(=O)NCc2ccc3c(c2)OCO3)nc2ccccc21 (stereo not given)	TSHR ag inconclusive, HEK293 cAMP ctrl 16µM
Cc1nc2c(c(=O)n1CC1CCCO1)c1nc3ccccc3nc1n2Cc1ccc2c(c1)OCO2 (stereo not given)	none (no result: TSHR ag, ERK AVP inh, HEK293 cAMP ctrl, Ub-GFP proteasome, HBB splicing)
Cn1c(-c2ccc(F)cc2)cnc1NCc1ccccc1	ERK AVP inh 25µM (no result: TSHR ag)
COCCN(CC(=O)NC1CCCCC1)C(=O)CSc1nc2ccccc2o1	TSHR ag inconclusive, HEK293 cAMP ctrl inconclusive
C=CC[C@@H](C(=O)O)c1ccccc1	none
OC1c2ccccc2-c2nc3ccccc3cc21 (stereo not given)	none (no result: Epigenetic mod, Ub-GFP proteasome)
CSc1snc(SCC(N)=O)c1C#N	ERK AVP inh inconclusive
CC(C)Cc1nc2oc3c(N4CCN(CCO)CC4)ncnc3c2c2c1CCCC2	TSHR ag inconclusive, HEK293 cAMP ctrl 16µM
O=S(=O)(c1ccccc1Cl)N1CCC(O)(c2ccc3c(c2)OCO3)CC1	ERK AVP inh 31.6µM (no result: HBB splicing)
O=C(NCc1ccco1)C1CCCN(S(=O)(=O)c2ccc(-n3cnnn3)cc2)C1 (stereo not given)	TSHR ag inconclusive, HEK293 cAMP ctrl 20µM
O=C(CSc1nc2ccccc2c(=O)n1Cc1ccco1)NCc1ccccc1	TSHR ag inconclusive, HEK293 cAMP ctrl 25µM
C#CCNc1nc(C)nc2c1nnn2Cc1ccccc1F	ERK AVP inh inconclusive (no result: HBB splicing)
COC(=O)[C@@]1(Cc2ccc(OC)cc2)[C@H]2c3cc(C(=O)N4CCCC4)n(CCF)c3C[C@H]2CN1C(=O)c1ccccc1	TSHR ag inconclusive, HEK293 cAMP ctrl 20µM (no result: Epigenetic mod, Ub-GFP proteasome)
CCOC(=O)C(C)C(C)=O (stereo not given)	none (no result: Epigenetic mod, Ub-GFP proteasome)
CC(=O)OC[C@@H]1O[C@@H](O/N=C2/C[C@@H](O)[C@@H](O)[C@@H]3[C@@H]4C(=O)N([C@@H](C)c5ccccc5)C(=O)[C@H]4CC[C@@H]23)[C@H](OC(C)=O)[C@H](OC(C)=O)[C@@H]1OC(C)=O	none (no result: Epigenetic mod, Ub-GFP proteasome)
O=C(Nc1nccs1)c1c(O)c2cccc3c2n(c1=O)CCC3	TSHR ag inconclusive, HEK293 cAMP ctrl 1.3µM (no result: HBB splicing)
CCNc1ccc(S(=O)(=O)C(F)(F)F)cc1NC(=O)C12CCC(CC1)C2	TSHR ag inconclusive, HEK293 cAMP ctrl 15.8µM
COc1ccccc1N(CCC#N)C(=O)CSc1ccc2c(c1)OCCO2	TSHR ag 25µM
C=CCn1c(C)cc(C(=O)CSc2nc3ccccc3o2)c1C	TSHR ag inconclusive, HEK293 cAMP ctrl 25µM
O=C(CSc1nc(-c2ccccc2)cs1)NC(=O)NCc1ccco1	ERK AVP inh 25µM
CCOC(=O)C1CCN(S(=O)(=O)c2ccc3[nH]c(=O)oc3c2)CC1	none (no result: Epigenetic mod, ERK AVP inh)
